The source made the active and inactive calls.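 Rule for the calls: active = a band for the stress protein GRP78 appears on a western blot of treated cells; inactive = no band seen on the blot.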
Assay: Hit Validation Western Blot Assay for Inducers of ERSR: Assessment of GRP78 Upregulation
Settings: cells, 4-24 h
Excerpt: Primary protein unfolding takes place for many diseases, including diabetes and hypoxia, , and triggers a reaction in the cells called ER stress response (ERSR). ). ERSR is designed as a repair mechanism, but ultimately leads to cell death via apoptosis if conditions triggering protein unfolding persist (1). The molecular clue to ERSR activation is the enhancement of the expression of key molecular chaperones, including the glucose regulated protein (GRP) 78. GRP78 is the main sensor for protein folding and the main actuator of the ERSR. In a collaboration between the Southern Research Institute and the NIH Chemical Genomics Center, a cell based screen was developed that reliably uses GRP78 as a sensor to identify small molecules as inducers of ERSR. In resting conditions, GRP78 binds proteins and acts as a natural repressor. Once unfolded proteins are present in the ER, GRP78 releases some of the repressors and binds to the unfolded proteins. The release of the repressors executes the ERSR program. Using a human glioma cell line in a miniaturized, luminescent format, a high-throughput screen was developed to identify actuators of the ERSR. In this assay, hits identified in the primary ERSR screen were characterized for their effects on wild type GRP78 upregulation using a western blot secondary assay. NIH Chemical Genomics Center [NCGC] […]
For `Cc1noc(C)c1C(=O)N1CCC2(CCCN(C(c3ccccc3)c3ccccc3)C2)CC1`, the outcome was “active; yes”.
